# PNC inhibitor = perinucleolar compartment assembly inhibition; activity change (PNC), negative = inhibition, % at 10 µM; AID 2417; PC3M PTB-GFP, PNC prevalence imaging, 16 h; hits give low values; actives 3.1% (n = 140,000);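 active means readout at or below -70, meaning at least 70% loss of cells showing the perinucleolar compartment, a nuclear body marking cancer cells; inconclusive means readout between -30 and a set limit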;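 further: plate controls were DMSO wells for no effect and camptothecin positive control wells for full effect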
#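 PC3M cells stably expressing PTB-GFP, 750–1000 cells/well, treated 16 h at 37 °C with compound (23 nl of library stock), in duplicate. After paraformaldehyde fixation and Hoechst stain, imaged at 20x; PNC prevalence scored by image analysis.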
# HPGD inh = inhibitors of human 15-hydroxyprostaglandin dehydrogenase (HPGD). purified HPGD, NADH fluorescence kinetic, PGE2 substrate. P15428. Potency, µM, without a hit: top-dose activity change, negative = inhibition, hits mostly inhibitors. actives 4.3% (n = 150,000); further: potency means the concentration at half of the fitted maximal effect
# Target sequence (P15428 whole entry, looked up): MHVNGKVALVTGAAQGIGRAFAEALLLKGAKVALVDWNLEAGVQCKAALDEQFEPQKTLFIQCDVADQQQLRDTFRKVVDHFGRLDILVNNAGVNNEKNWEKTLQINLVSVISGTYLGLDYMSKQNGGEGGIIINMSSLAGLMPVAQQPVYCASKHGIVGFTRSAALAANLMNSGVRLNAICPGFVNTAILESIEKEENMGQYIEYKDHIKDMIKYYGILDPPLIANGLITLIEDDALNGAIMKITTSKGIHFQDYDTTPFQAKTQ
#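 20 nM HPGD preincubated 15 min at room temperature with compound in 50 mM Tris-HCl pH 8, 0.01% Tween 20. Started with 1 mM NAD+ and 30 uM prostaglandin E2; NADH fluorescence (360/450 nm) read 5 times over 30-s intervals, last minus first.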
# IMPase Li cell = IMPase inhibition in cells with lithium potentiation. CHO-M1 cells, IP1 TR-FRET (IP-One), carbachol + lithium. Potency, µM (highest dose often 59.4 µM), for inactives: at the top dose activity, negative = IMPase inhibition, most hits filed as inhibitors. actives 0.35% (n = 210,000); active means well fitted curve in the direction sought with a large enough effect; inconclusive means small, poorly fitted or top-dose-only effect, or another doubt; inactive means no such curve, though single readings can be large; an effect the other way counts as inactive or inconclusive;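 further: IP1 builds up when IMPase is blocked and the TR-FRET signal falls; potency means the concentration at half of the fitted maximal effect; plate controls were basal vehicle for no effect and high inhibitor control for full effect; nearly all actives have a fitted effect of over 50% in size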
#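 Readout is a homogeneous TR-FRET IP1 immunoassay (Ex 320, Em 665 and 620), where raised cytosolic IP1 lowers signal. Cells were CHO-M1 treated 30 min at 37C with test compounds plus a little lithium; AC50 values came from Hill-equation fitting.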
# ALOX12 inhib = inhibitors of human 12-lipoxygenase (ALOX12). purified 12-hLO, xylenol orange hydroperoxide absorbance. Potency, µM (series often up to 57.1 µM), without a hit: top-dose activity change, negative = inhibition, actives largely listed as inhibitors. actives 0.12% (n = 150,000). AID 1452; active means well fitted curve in the direction sought with a large enough effect; inconclusive means small, poorly fitted or top-dose-only effect, or another doubt; inactive means no such curve, though single readings can be large; an effect the other way counts as inactive or inconclusive; further: potency means the concentration at half of the fitted maximal effect; nearly all actives have a fitted effect of over 55% in size
#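 Hydroperoxide formation by human 12-lipoxygenase from 40 uM arachidonic acid was followed colorimetrically via ferric-xylenol orange complex, using the 573/405 nm absorbance ratio. Enzyme concentration was 150 nM, with 30 min reaction at room temperature.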
# ALDH1A1 block = inhibitors of human aldehyde dehydrogenase 1A1. Purified ALDH1A1, NADH fluorescence, propionaldehyde substrate. actives 7.3% (n = 220,000). AID 1030. Potency, µM (titrated, usually from 75.3 µM), for inactives: at the highest dose activity, negative = inhibition, most hits filed as inhibitors;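 further: potency means the concentration at half of the fitted maximal effect; plate controls were no enzyme wells and a reference inhibitor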
# Target sequence (P00352 whole entry, looked up): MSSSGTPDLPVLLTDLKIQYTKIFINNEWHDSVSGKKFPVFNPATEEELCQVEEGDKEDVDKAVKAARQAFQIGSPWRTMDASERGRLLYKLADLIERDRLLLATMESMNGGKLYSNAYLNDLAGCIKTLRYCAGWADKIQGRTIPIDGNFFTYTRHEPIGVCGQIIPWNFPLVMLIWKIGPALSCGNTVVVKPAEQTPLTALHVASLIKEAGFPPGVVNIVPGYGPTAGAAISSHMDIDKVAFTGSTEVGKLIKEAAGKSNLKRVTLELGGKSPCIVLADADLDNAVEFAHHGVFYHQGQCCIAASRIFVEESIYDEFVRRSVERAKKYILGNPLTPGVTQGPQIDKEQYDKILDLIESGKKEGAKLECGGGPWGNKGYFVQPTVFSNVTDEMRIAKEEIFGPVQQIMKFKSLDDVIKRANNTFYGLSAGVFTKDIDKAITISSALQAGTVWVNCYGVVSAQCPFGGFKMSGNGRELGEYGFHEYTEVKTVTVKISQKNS
# IMPase cell inh = IMPase inhibition in cells; 120,000 tested, under 10 active; inhibition (IP1 accumulation), % at 46.1 µM; AID 901; CHO-M1 cells, IP1 accumulation, HTRF TR-FRET ratio; P97697; active means well fitted curve in the direction sought with a large enough effect in the signal ratio, not every such curve was filed as active; inconclusive means small, poorly fitted or top-dose-only effect, or a change in a side signal; inactive means no such curve, though single readings can be large or run the other way; the % refers to the signal ratio;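 further: cells stimulated with carbachol in lithium chloride buffer; plate controls were DMSO basal wells for no effect and reference inhibitor wells for full effect; higher means more IMPase inhibition seen as more IP1 and lower FRET ratio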
#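 Seeded CHO-M1 cells were dosed with compound at up to 46 uM, stimulated with carbachol for 30 min, then lysed in IP-One detection reagents. Higher IP1 lowers the TR-FRET signal.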
# Numbers without * were called inactive; ? = inconclusive; · = no result given; ! = not active in a repeat; [ ] = remark or other dose. A selection: hits, their analogues and other compounds. The true share with any hit is near 11%. Unless noted, the call rests on the fitted dose curve; in most records, active means well fitted inhibition curve with a large enough effect (not every such curve was filed as active); inconclusive means small, poorly fitted or top-dose-only effect, or another doubt; inactive means no such curve, though single readings can be large or run the other way. Unless noted, on the % scale 0 is the no-effect control and ±100 the full control effect.
SMILES,PNC inhibitor,HPGD inh,IMPase Li cell,ALOX12 inhib,ALDH1A1 block,IMPase cell inh
Cc1ccc(-c2nnc(Nc3ccccc3)c3ccccc23)cc1S(=O)(=O)NCc1nc2ccccc2[nH]1,·,·,·,·,·,3
COc1ccc(CNC(=O)[C@H](C)[C@H]2C[C@]2(C)[C@H](NC(=O)OCc2ccccc2)c2ccccc2)cc1OC,·,-10%,8%,-4%,3.5µM*,·
c1ccc(-c2ccc(C3=Nn4c(Cn5nnc6ccccc65)nnc4SC3)cc2)cc1,-6,18µM*,6%[38.3 µM],3%,28µM*,9
COc1cc(NS(=O)(=O)c2ccc(N/C=C(\C#N)c3nc4cc(Cl)ccc4o3)cc2)nc(OC)n1,?,28µM*,6%[38.3 µM],?,9%,7
Cc1cccc(NC(=O)CSc2nc3nc4c(cc3c(=O)n2-c2ccccc2)CCCC4)c1,56,-25%,-12%,-3%,?,-8
CC(C)OCCCN1C=C2C(=O)C(C)(OC(=O)C3CCCC3)C(=O)C=C2C=C1c1ccsc1 (stereo unspecified),·,-6%,-13%,-10%[11.4 µM],?,·
O=C(N1CCOCC1)C1(c2ccccc2)CCCCC1,-105*,7%,6%[38.3 µM],-2%,-15%,-1
COC(=O)c1ccc(NC(C)=O)o1,8,-4%,-23%[38.3 µM],-2%,11%,3
O=C(N/N=C/c1cccc(C(F)(F)F)c1)c1ccccc1O,·,·,6%,·,13%,·
O=Cc1cc2ccccc2nc1SCc1ccc(Cl)cc1,-14,-24%,3%[38.3 µM],-5%,-9%,2
COc1ccc(NC(=O)c2nn(C34CC5CC(CC(C5)C3)C4)cc2[N+](=O)[O-])cc1,61,-8%,20%,1%,0.28µM*,·
O=C(CN1C(=O)C(c2ccc(F)cc2)=NC12CCCC2)Nc1ccc(F)cc1,·,·,9%,·,?,·
O=C(COC(=O)Cc1cn2ccsc2n1)NC12CC3CC(CC(C3)C1)C2,-14,0%,3%[38.3 µM],1%,-6%,-3
O=C(Nc1nnc(C(F)(F)F)s1)c1ccc(N2C(=O)C3C4C=CC(C4)C3C2=O)cc1 (stereo unspecified),14,14µM*,-11%[38.3 µM],1%,1%,-1
O=C(O)c1ccc2c(c1)C(=O)/C(=C/c1ccccc1)C2=O,-6,13µM*,3%,-1%,-15%,·
N=C(N)S/C=C\C(=O)O,·,35µM*,9%,-1%,7.9µM*,-2
CCOC(=O)N1CCN(C(=O)C(C)(C)Oc2ccc(Cl)cc2)CC1,26,-6%,32%[38.3 µM],1%,?,0
COc1ccc(C)cc1NC(=O)C(OC(=O)c1ccc([N+](=O)[O-])o1)c1ccccc1 (stereo unspecified),20,-14%,16%,1%,18µM*,·
C=C1C(N)CC2CC1C2(C)C (stereo unspecified),·,-5%,18%,2%,-2%,·
CN(C)CCNc1ccccn1,·,-9%,1%,0%[11.4 µM],14%[13.5 µM],·
CCOC(=O)C1=C(N)Oc2c(oc(CO)cc2=O)C1c1ccc(F)cc1 (stereo unspecified),-100*,-12%,1%,-3%,5%,11
COc1ccccc1N1CCN(CC(=O)Nc2cc(F)ccc2C)CC1,?,-7%,20%[38.3 µM],-9%,18µM*,4
O=C(C1CCN(C2CC(=O)N(Cc3ccccc3)C2=O)CC1)N1CCCCCC1 (stereo unspecified),-1,?,16%[38.3 µM],0%,11µM*,3
Cc1ccc(C(=O)Nc2cccc(C(=O)O)c2)cc1,38,-2%,4%[38.3 µM],1%,0%,1
COc1ccc(C(C)=O)cc1COC(=O)c1cnc(Cl)c(Cl)c1,·,·,16%,·,1.4µM*,·
SMILES,PNC inhibitor,HPGD inh,IMPase Li cell,ALOX12 inhib,ALDH1A1 block,IMPase cell inh
CCOC(=O)CCCCC1=CC2=CC(=O)C(C)(O)C(=O)C2=CO1 (stereo unspecified),·,·,·,·,-7%[13.5 µM],·
COC(=O)c1coc(-c2ccc(C)cc2)c1C(=O)OC,8,-23%,-2%[38.3 µM],-7%,22µM*,-15
Cc1[nH]nc2c1C(c1ccoc1)C(C#N)=C(N)O2 (stereo unspecified),33,0%,-3%[38.3 µM],-1%,-2%,7
O=C(NNc1ccccc1)C(=O)NNS(=O)(=O)c1ccc(CCCl)cc1,·,·,·,·,6.3µM*,·
CS(=O)Cc1cc(Sc2ccccc2)nc(-c2ccncc2)n1 (stereo unspecified),·,·,-8%,·,8.9µM*,·
CC(C)=CCl,·,-2%,-15%,-4%,-5%,·
CN1CCN(c2nc(-c3ccccc3)ncc2S(=O)(=O)c2ccccc2)CC1,·,·,4%,·,14µM*,·
CCC1CCCCN1C(=O)CSc1nnc(-c2ccc3c(c2)OCCO3)o1 (stereo unspecified),-107*,?,8%[38.3 µM],-5%,?,-11
O=C(CSc1nnc(-c2cc3ccccc3cc2O)n1Cc1ccco1)N1CCc2ccccc2C1,36,-21%,-2%[38.3 µM],-15%,35µM*,3
N#Cc1nc(COc2ccc(Cl)cc2)oc1N1CCCCCC1,?,?,40%[38.3 µM],-11%,?,47
Cc1ccc(S(=O)(=O)Cn2nnnc2CN2CCCC3(CCCCC3)C2)cc1,15,-13%,11%,-2%,16µM*,7
O=C(CCCCCN1C(=O)c2ccccc2C1=O)Nc1nccs1,?,7.1µM*,1%[38.3 µM],-1%,-1%,-5
Nc1ccn([C@@H]2O[C@H](COC(=O)C34CC5CC(CC(C5)C3)C4)[C@@H](O)[C@@H]2O)c(=O)n1,·,-14%,-4%,2%[11.4 µM],-9%[13.5 µM],·
Cc1ccc(OCCn2cc(C(=S)N3CCCC3)c3ccccc32)cc1C,-106*,-10%,17%,?,?,6
Cc1ccc(C(=O)NNC(=S)NC(=O)COc2ccccc2)cc1,?,-15%,30%[38.3 µM],-10%,18µM*,2
C/C(=N/Nc1nc(C)cc(=O)[nH]1)C(=O)O,·,1%,-7%,-1%[11.4 µM],5%[13.5 µM],·
O=C(COc1ccccc1-c1ccccc1)N/N=C/c1ccc2ccccc2c1,-116*,-29%,9%,1%,-5%,·
COC(=O)C1=CN(c2cccc(C)c2)C=C(C(=O)OC)C1c1cc(OC)c(O)c([N+](=O)[O-])c1,?,16µM*,12%[38.3 µM],-7%,-1%,4
CC(C)C[C@@H](CC(=O)N[C@@H](CCC(=O)O)CC(=O)O)NC(=O)[C@@H]1CNCC[C@H]1NC(=O)C[C@@H](NC(=O)C[C@H](CO)NC(=O)[C@@H]1CCCC[C@H]1N)C(C)C,·,-3%,8%,0%,13%,·
Cc1cc(=O)[nH]c(SCC(=O)c2ccccc2)c1C#N,?,?,2%[38.3 µM],-10%,18µM*,2
CCOc1cc(C2C(C(=O)c3ccco3)=C(O)C(=O)N2CCc2ccccc2)ccc1O (stereo unspecified),10,-3%,2%[38.3 µM],-10%,-3%,8
CCOC(=O)Cc1csc(NC(=O)C(C)Oc2ccc3c(C)cc(=O)oc3c2)n1 (stereo unspecified),·,·,9%,·,?,·
COc1cc(/C=C/C(=O)OCC(=O)NC2CCS(=O)(=O)C2)ccc1O (stereo unspecified),5,-20%,8%,4%,-12%,·
COCCNC(=S)Nc1ccccc1[N+](=O)[O-],·,·,6%,·,-10%,·
